From PubChem BioAssay (NCI)
This is part of a sample that, as a whole, favours compounds with a hit. Of some 79,000 tested, about 15% had one in any assay. Unmarked numbers belong to inactive results. Active and inactive are the calls of the source. Cut-off read from the data, not from the text of the source: active = growth inhibition above about 70%; inactive = the rest.

What was measured:
[1] = NCI Yeast Anticancer Drug Screen. Data for the rad50 strain (AID 155);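 note: 0% = growth of vehicle-only cultures of the same strain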; conditions: S. cerevisiae rad50 strain growth inhibition, stronger effect = higher value
Summary of the method: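 Relative growth inhibition (compound vs vehicle) was measured in yeast with a defined repair-gene alteration.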

[2] = NCI Yeast Anticancer Drug Screen. Data for the mec2-1 strain (AID 157); conditions: S. cerevisiae mec2-1 strain, stronger effect = higher value
Summary of the method: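 mec2-1 yeast strain, carrying an alteration in DNA damage repair or cell cycle control, was exposed to compounds; growth inhibition was measured relative to vehicle-treated controls.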

[3] = NCI Yeast Anticancer Drug Screen. Data for the sgs1 mgt1 strain (AID 161);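 note: 0% = growth of cultures given vehicle only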; conditions: S. cerevisiae sgs1 mgt1 strain, stronger effect = higher value
Summary of the method: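 Compounds are added to genetically altered yeast, and growth is compared with cultures given vehicle alone to give percent inhibition.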

[4] = NCI Yeast Anticancer Drug Screen. Data for the cln2 rad14 strain (AID 165);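 note: 0% = growth equal to vehicle treated cultures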; conditions: S. cerevisiae cln2 rad14 strain, stronger effect = higher value
Summary of the method: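 Yeast carrying cln2 and rad14 alterations (cell cycle control and DNA damage repair) were exposed to compounds. Growth inhibition was measured against vehicle-treated controls.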

[5] = NCI Yeast Anticancer Drug Screen. Data for the bub3 strain (AID 167); conditions: S. cerevisiae bub3 mutant strain, stronger effect = higher value
Summary of the method: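 Screening used yeast with an engineered genetic alteration affecting cell cycle control. Compound-exposed cultures were compared with vehicle cultures, and reduced growth was taken as inhibition.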

[6] = NCI Yeast Anticancer Drug Screen. Data for the mlh1 rad18 strain (AID 175); conditions: S. cerevisiae mlh1 rad18 strain growth inhibition, stronger effect = higher value
Summary of the method: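 Growth inhibition of the yeast strain was measured after compound exposure and expressed relative to vehicle-treated controls. The strain carries defined defects in DNA damage repair.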

[7] = at 5.0 µM (retest, dose inferred, filed as 0.5)
[8] = at 50.0 µM (retest, dose inferred, filed as 5.0)

In the case of `CC(=O)c1cc(-c2ccccc2)nc2ccccc12`, the growth inhibition [1, 7] is reported as -5%, the growth inhibition [1, 8] is reported as 38% and the growth inhibition ([1]; at 50.0 µM) is reported as 89.2% (active). For the same compound, the growth inhibition [2, 7] was -29%, the growth inhibition [2, 8] was 84% (active) and the growth inhibition ([2]; at 50.0 µM) was 94.1% (active). For the same compound, the growth inhibition [3, 7] was 12%, the growth inhibition [3, 8] was 80% (active) and the growth inhibition ([3]; at 50.0 µM) was 98.2% (active). The growth inhibition [4, 7] was -25%, the growth inhibition [4, 8] was 35% and the growth inhibition ([4]; at 50.0 µM) was 74.5% (active). For the same compound, the growth inhibition [5, 7] was -28%, the growth inhibition [5, 8] was 87% (active) and the growth inhibition ([5]; at 50.0 µM) was 87% (active). The growth inhibition [6, 7] was 4%, the growth inhibition [6, 8] was 88% (active) and the growth inhibition ([6]; at 50.0 µM) was 97.1% (active).

For `CC(=O)/C(=C\c1ccccc1Cl)C(=O)CCN(C)C`, the growth inhibition [1, 7] was -35%, the growth inhibition [1, 8] was 93% (active) and the growth inhibition ([1]; at 50.0 µM) was 37.4%. The growth inhibition [2, 7] was 8%, the growth inhibition [2, 8] was 96% (active) and the growth inhibition ([2]; at 50.0 µM) was 38.1%. The growth inhibition [3, 7] was 0%, the growth inhibition [3, 8] was 94% (active) and the growth inhibition ([3]; at 50.0 µM) was 74% (active). The growth inhibition [4, 7] was 6%, the growth inhibition [4, 8] was 97% (active) and the growth inhibition ([4]; at 50.0 µM) was 20.6%. For the same compound, the growth inhibition [5, 7] was 7%, the growth inhibition [5, 8] was 97% (active) and the growth inhibition ([5]; at 50.0 µM) was 18.4%. The growth inhibition [6, 7] was -17%, the growth inhibition [6, 8] was 97% (active) and the growth inhibition ([6]; at 50.0 µM) was 80.8% (active).

In the case of `CCCCN(CCCC)CCCCNc1ccc(C)c2sc3ccccc3c(=O)c12`, the growth inhibition [1, 7] is reported as 36%, the growth inhibition [1, 8] is reported as 99% (active) and the growth inhibition ([1]; at 50.0 µM) is reported as 98.7% (active). The growth inhibition [2, 7] was 23%, the growth inhibition [2, 8] was 98% (active) and the growth inhibition ([2]; at 50.0 µM) was 99.2% (active). The growth inhibition [3, 7] was 83% (active), the growth inhibition [3, 8] was 98% (active) and the growth inhibition ([3]; at 50.0 µM) was 98.8% (active). The growth inhibition [4, 7] was 18%, the growth inhibition [4, 8] was 98% (active) and the growth inhibition ([4]; at 50.0 µM) was 98.3% (active). For the same compound, the growth inhibition [5, 7] was 50%, the growth inhibition [5, 8] was 98% (active) and the growth inhibition ([5]; at 50.0 µM) was 98.8% (active). The growth inhibition [6, 7] was 65%, the growth inhibition [6, 8] was 98% (active) and the growth inhibition ([6]; at 50.0 µM) was 99.2% (active).

In the case of `O.O.O=C(O)C(O)C(O)C(OC1OC(CO)C(O)C(O)C1O)C(O)CO.O=C(O)C(O)C(O)C(OC1OC(CO)C(O)C(O)C1O)C(O)CO.[NH-]C1CCCCC1[NH-].[Pt+2]` (configuration not stated), the growth inhibition [1, 7] is reported as -6%, the growth inhibition [1, 8] is reported as 39% and the growth inhibition ([1]; at 50.0 µM) is reported as 95.1% (active). For the same compound, the growth inhibition [2, 7] was -6%, the growth inhibition [2, 8] was 21% and the growth inhibition ([2]; at 50.0 µM) was 99.6% (active). The growth inhibition [3, 7] was 0%, the growth inhibition [3, 8] was 50% and the growth inhibition ([3]; at 50.0 µM) was 99.7% (active). The growth inhibition [4, 7] was 2%, the growth inhibition [4, 8] was 12% and the growth inhibition ([4]; at 50.0 µM) was 73.2% (active). The growth inhibition [5, 7] was -2%, the growth inhibition [5, 8] was -2% and the growth inhibition ([5]; at 50.0 µM) was 99.4% (active). The growth inhibition [6, 7] was -6%, the growth inhibition [6, 8] was 32% and the growth inhibition ([6]; at 50.0 µM) was 99.2% (active).

`CSc1nc(SC)c2cnn(Cc3ccccc3)c2n1` gave a growth inhibition [1, 7] of -16%, a growth inhibition [1, 8] of 21% and a growth inhibition ([1]; at 50.0 µM) of -7.1%. The growth inhibition [2, 7] was -1%, the growth inhibition [2, 8] was -15% and the growth inhibition ([2]; at 50.0 µM) was 4.9%. The growth inhibition [3, 7] was -15%, the growth inhibition [3, 8] was 25% and the growth inhibition ([3]; at 50.0 µM) was 9.7%. It also gave a growth inhibition [4, 7] of -11%, a growth inhibition [4, 8] of -4% and a growth inhibition ([4]; at 50.0 µM) of 2.35%. It also gave a growth inhibition [5, 7] of -8%, a growth inhibition [5, 8] of 18% and a growth inhibition ([5]; at 50.0 µM) of 1.3%. It also gave a growth inhibition [6, 7] of 18%, a growth inhibition [6, 8] of 7% and a growth inhibition ([6]; at 50.0 µM) of 16.9%.

For `c1ccc(CCc2c[nH]c3ccccc23)cc1`, the growth inhibition [1, 7] was -7%, the growth inhibition [1, 8] was -1% and the growth inhibition ([1]; at 50.0 µM) was 59.6%. The growth inhibition [2, 7] was 0%, the growth inhibition [2, 8] was 0% and the growth inhibition ([2]; at 50.0 µM) was 27.5%. For the same compound, the growth inhibition [3, 7] was -7%, the growth inhibition [3, 8] was 12% and the growth inhibition ([3]; at 50.0 µM) was 72.5% (active). It also gave a growth inhibition [4, 7] of -52%, a growth inhibition [4, 8] of -2% and a growth inhibition ([4]; at 50.0 µM) of 5.9%. For the same compound, the growth inhibition [5, 7] was -14%, the growth inhibition [5, 8] was 41% and the growth inhibition ([5]; at 50.0 µM) was 87.5% (active). For the same compound, the growth inhibition [6, 7] was -8%, the growth inhibition [6, 8] was 43% and the growth inhibition ([6]; at 50.0 µM) was 49%.

For `Nc1c(F)cccc1F`, the growth inhibition [1, 7] was -2%, the growth inhibition [1, 8] was 8% and the growth inhibition ([1]; at 50.0 µM) was -16.3%. For the same compound, the growth inhibition [2, 7] was 2%, the growth inhibition [2, 8] was 0% and the growth inhibition ([2]; at 50.0 µM) was 11.6%. For the same compound, the growth inhibition [3, 7] was -3%, the growth inhibition [3, 8] was 1% and the growth inhibition ([3]; at 50.0 µM) was -5.95%. It also gave a growth inhibition [4, 7] of 2%, a growth inhibition [4, 8] of -6% and a growth inhibition ([4]; at 50.0 µM) of 20.4%. The growth inhibition [5, 7] was 2%, the growth inhibition [5, 8] was 7% and the growth inhibition ([5]; at 50.0 µM) was -1.15%. It also gave a growth inhibition [6, 7] of 0%, a growth inhibition [6, 8] of 3% and a growth inhibition ([6]; at 50.0 µM) of -8.3%.

`Cc1ccc(/C=C/C(=O)c2cc(CN(C)C)c(O)c(CN(C)C)c2)cc1` gave a growth inhibition [1, 7] of 1%, a growth inhibition [1, 8] of 5% and a growth inhibition ([1]; at 50.0 µM) of 41.9%. It also gave a growth inhibition [2, 7] of 0%, a growth inhibition [2, 8] of 25% and a growth inhibition ([2]; at 50.0 µM) of -1.25%. For the same compound, the growth inhibition [3, 7] was -1%, the growth inhibition [3, 8] was 11% and the growth inhibition ([3]; at 50.0 µM) was -9.5%. For the same compound, the growth inhibition [4, 7] was 4%, the growth inhibition [4, 8] was -4% and the growth inhibition ([4]; at 50.0 µM) was 55.6%. For the same compound, the growth inhibition [5, 7] was 3%, the growth inhibition [5, 8] was 8% and the growth inhibition ([5]; at 50.0 µM) was -3.35%. For the same compound, the growth inhibition [6, 7] was -2%, the growth inhibition [6, 8] was 23% and the growth inhibition ([6]; at 50.0 µM) was 1.4%.

In the case of `Oc1c(Cl)cc(Cl)c2cccnc12`, the growth inhibition [1, 7] is reported as 56%, the growth inhibition [1, 8] is reported as 96% (active) and the growth inhibition ([1]; at 50.0 µM) is reported as 98.8% (active). The growth inhibition [2, 7] was 31%, the growth inhibition [2, 8] was 98% (active) and the growth inhibition ([2]; at 50.0 µM) was 99.2% (active). For the same compound, the growth inhibition [3, 7] was 21%, the growth inhibition [3, 8] was 99% (active) and the growth inhibition ([3]; at 50.0 µM) was 97.7% (active). The growth inhibition [4, 7] was 27%, the growth inhibition [4, 8] was 98% (active) and the growth inhibition ([4]; at 50.0 µM) was 98.2% (active). For the same compound, the growth inhibition [5, 7] was 64%, the growth inhibition [5, 8] was 97% (active) and the growth inhibition ([5]; at 50.0 µM) was 98.5% (active). For the same compound, the growth inhibition [6, 7] was 43%, the growth inhibition [6, 8] was 98% (active) and the growth inhibition ([6]; at 50.0 µM) was 99% (active).
